High-throughput results: PubChem BioAssay, several laboratories
rCAG RNA binder – binders of r(CAG) RNA repeats, primary screen, biochemical, fluorescence | hit rate 1.3% among 370,000 | inhibition, % at 3 µM | r(CAG) RNA repeat, TO-PRO-1 dye displacement fluorescence | AID 651821, 2012;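 active means inhibition above the plate cutoff, the mean of all test compounds on that plate plus 3 SD, cut at about 35% in these data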;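 further: higher means more dye released from RNA so lower well fluorescence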
Rtt109 HAT inh – inhibitors of C. albicans Rtt109/Vps75 HAT, primary screen, biochemical, ThioGlo CoA-SH fluorescence, plate reader; Histone acetyltransferase RTT109 (Candida albicans (strain SC5314 / ATCC MYA-2876)), …; purified Rtt109/Vps75, 4 h; inhibition, % at 34.9 µM; hit rate 0.16% among 330,000;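 active means inhibition of at least 50% in every replicate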
LANA-H2B inh – blockers of LANA interaction with H2A/H2B – biochemical, FP readout, HTS, primary screen | cell-free LANA-H2A/H2B peptide, fluorescence polarization | inhibition, % (concentration not given with the values) | AID 2629, 2010 | hit rate 0.6% among 320,000; in the data active means inhibition mostly above about 10%, no sharp cut-off; inactive means mostly below about 6.7%
Target sequence (Q9QR71 whole entry, looked up): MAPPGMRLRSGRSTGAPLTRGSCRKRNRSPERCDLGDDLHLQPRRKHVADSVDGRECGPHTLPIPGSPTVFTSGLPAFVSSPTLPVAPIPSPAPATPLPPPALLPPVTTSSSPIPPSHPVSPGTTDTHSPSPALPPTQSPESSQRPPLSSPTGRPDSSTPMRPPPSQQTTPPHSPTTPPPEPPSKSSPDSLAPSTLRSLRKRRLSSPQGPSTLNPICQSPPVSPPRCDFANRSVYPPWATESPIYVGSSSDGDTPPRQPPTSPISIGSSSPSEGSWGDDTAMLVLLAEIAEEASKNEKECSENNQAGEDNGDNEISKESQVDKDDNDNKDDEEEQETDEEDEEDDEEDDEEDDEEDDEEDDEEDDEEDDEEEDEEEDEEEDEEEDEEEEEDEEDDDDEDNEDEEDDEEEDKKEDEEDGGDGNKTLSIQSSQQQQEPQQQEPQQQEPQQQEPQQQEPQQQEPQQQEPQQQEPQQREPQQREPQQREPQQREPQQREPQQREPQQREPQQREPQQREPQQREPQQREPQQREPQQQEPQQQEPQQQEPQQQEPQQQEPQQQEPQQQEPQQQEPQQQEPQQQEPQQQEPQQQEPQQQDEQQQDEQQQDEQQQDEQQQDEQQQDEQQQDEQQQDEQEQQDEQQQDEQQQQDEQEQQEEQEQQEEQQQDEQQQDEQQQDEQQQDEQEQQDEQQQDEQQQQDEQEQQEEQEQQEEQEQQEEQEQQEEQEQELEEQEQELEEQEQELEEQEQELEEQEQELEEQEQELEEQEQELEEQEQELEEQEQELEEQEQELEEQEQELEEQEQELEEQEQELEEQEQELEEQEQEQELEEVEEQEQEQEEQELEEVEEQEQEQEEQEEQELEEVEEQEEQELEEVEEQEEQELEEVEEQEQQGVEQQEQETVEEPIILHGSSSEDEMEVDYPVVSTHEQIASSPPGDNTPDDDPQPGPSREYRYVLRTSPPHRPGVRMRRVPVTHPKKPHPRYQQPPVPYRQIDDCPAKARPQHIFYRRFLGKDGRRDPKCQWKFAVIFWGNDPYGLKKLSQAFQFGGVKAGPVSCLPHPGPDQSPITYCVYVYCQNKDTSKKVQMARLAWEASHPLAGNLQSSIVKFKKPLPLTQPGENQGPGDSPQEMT
PRMT1 inh – PRMT1 methyltransferase inhibitors, primary screen, biochemical, fluorescence polarization | Protein arginine N-methyltransferase 1 (Homo sapiens), Q99873 | recombinant PRMT1, activity-based probe fluorescence polarization | inhibition, % at 2.79 µM | hit rate 1.3% among 370,000;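 active means inhibition above about 21% made by adding two undisclosed values, limit read from the data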
ALR inh – inhibitors of human ALR sulfhydryl oxidase, primary screen, biochemical, H2O2 detection, HRP-luminol luminescence, single point; purified ALR, DTT oxidation; hit rate 3.8% among 290,000; inhibition, % (test concentration not listed);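 active means mean replicate inhibition above about 79%, with every replicate also reaching it, limit read from the data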
ABHD5 PLIN5 PPI – ABHD5-PLIN5 interaction inhibitors, primary screen, cell lysate, split luciferase complementation, luminescence | hit rate 0.78% among 360,000 | Perilipin-5 (Homo sapiens) + 1-acylglycerol-3-phosphate O-acyltransferase ABHD5 (Homo … | Split G. princeps luciferase complementation, 4 h | AID 602281, 2012 | inhibition, % at 4 µM;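 active means inhibition above the mean inhibition across every tested compound plus 3 SD, cut at about 22% in these data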
rCAG bind conf – small molecules binding CAG repeat RNA – biochemical, fluorescence, confirmation; hit rate 70% among 4,300; shares compounds with rCAG RNA binder; r(CAG) RNA repeat, TO-PRO-1 dye displacement fluorescence; inhibition, % at 3 µM;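 active means inhibition above a per-plate cutoff, the mean inhibition of sample wells plus 3 SD, cut at about 35% in these data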;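 further: loss of TO-PRO-1 fluorescence as compound displaces dye from 1x1 AA loop RNA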
DNA CAG counter – displacement of TO-PRO-1 from CAG DNA duplex, counter-screen for rCAG RNA repeat binder project, biochemical, fluorescence, TO-PRO-1 dye, d(CAG) DNA oligo; hit rate 94% among 4,300; AID 652068, 2013; inhibition, % at 3 µM; d(CAG) DNA oligo TO-PRO-1 dye displacement; shares compounds with rCAG RNA binder;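 active means inhibition above its plate's cutoff, the mean test-well inhibition plus 3 SD, cut at about 4.8% in these data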;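 further: hits displace the dye from DNA and so lower well fluorescence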
Each line names hits and unclear results; the compound was inactive in the other large screens (follow-up assays come after a bar, where shown). Rows were chosen to be rich in hits. Some 5.9% of all compounds tested hit in one or more screens of this group.

N=C1SC(c2ccccc2)C(=O)N1c1ncc(Cc2ccccc2)s1 (stereo not drawn)	rCAG RNA binder 44.6 | rCAG bind conf 56.6 | DNA CAG counter 19.0
COc1cc(/C=N/NC(=O)c2ccccc2NS(=O)(=O)c2cccs2)ccc1O	rCAG RNA binder 43.2 (no result: LANA-H2B inh, ALR inh) | rCAG bind conf inactive | DNA CAG counter 9.4
O=C1C=CC(=O)c2c(O)c(CO)c(CO)c(O)c21	rCAG RNA binder 82.8, PRMT1 inh 49.8 (no result: LANA-H2B inh, ALR inh) | rCAG bind conf 86.5 | DNA CAG counter 68.2
OC(c1ccccc1)(c1ccccc1)C1CCN(CCCOc2ccc(-c3cccnc3)cc2)CC1	none (no result: Rtt109 HAT inh, LANA-H2B inh, ALR inh, ABHD5 PLIN5 PPI)
Cc1ccc(-c2nc3ccc(Cl)cn3c2Cc2ccccc2C(F)(F)F)cc1	rCAG RNA binder 42 (no result: Rtt109 HAT inh, LANA-H2B inh, ALR inh) | rCAG bind conf inactive | DNA CAG counter 6.8
Cc1ccc2c(=O)cc(C(=O)Nc3ccc(S(=O)(=O)Nc4onc(C)c4C)cc3)oc2c1	rCAG RNA binder 61.0, ALR inh 96.9 (no result: LANA-H2B inh) | rCAG bind conf 37.2 | DNA CAG counter 11.3
O=C(Nc1ccc(S(=O)(=O)Nc2cnc3ccccc3n2)cc1)c1ccc([N+](=O)[O-])cc1Cl	rCAG RNA binder 49 | rCAG bind conf inactive | DNA CAG counter 6.0
O=C(NN=Cc1cc(Br)c(O)c(Br)c1)c1ccccc1NS(=O)(=O)c1cccs1	rCAG RNA binder 40.5, ALR inh 89.3 | rCAG bind conf 35.3 | DNA CAG counter 10.4
COc1cc(NS(=O)(=O)c2ccc(Nc3nc(-c4ccccn4)cs3)cc2)nc(OC)n1	rCAG RNA binder 45 | rCAG bind conf inactive | DNA CAG counter 8.9
COc1ccc(CCNC(=O)c2cc3cc(Cl)ccc3nc2N)cc1OC	none (no result: rCAG RNA binder, Rtt109 HAT inh, LANA-H2B inh, PRMT1 inh, ALR inh)
Cc1[nH]c2ccccc2c1C(c1ccccn1)N1CCCC1 (stereo not drawn)	none (no result: ALR inh)
Cc1cc(/C=C2/C(=N)N3C(=NC2=O)SN=C3S(C)(=O)=O)c(C)n1-c1ccccc1F	rCAG RNA binder 80, Rtt109 HAT inh inconclusive, ALR inh 91 | rCAG bind conf 83 | DNA CAG counter 56
COc1ccccc1NS(=O)(=O)c1ccc(NC(=O)c2[nH]nc(OC)c2[N+](=O)[O-])cc1	rCAG RNA binder 47 | rCAG bind conf inactive | DNA CAG counter 7.2
CC(CCc1ccccc1)NC(=O)COC(=O)c1cc(NS(=O)(=O)c2ccc(Cl)c([N+](=O)[O-])c2)ccc1O (stereo not drawn)	rCAG RNA binder 46.4 | rCAG bind conf 43.4 | DNA CAG counter 12.3
C[C@@H]1C[C@H]2[C@@H]3C[C@H](F)C4=CC(=O)C=C[C@]4(C)[C@@]3(F)[C@@H](O)C[C@]2(C)[C@@]1(O)C(=O)COC(=O)C(C)(C)C	none (no result: ALR inh)
CCOC(=O)c1c(-c2ccc3ccccc3c2)csc1NC(=O)CCCC(=O)O	rCAG RNA binder 45 (no result: LANA-H2B inh, ALR inh) | rCAG bind conf 50 | DNA CAG counter 14
N#Cc1cc2cc(Cl)ccc2[nH]c1=O	none (no result: Rtt109 HAT inh, LANA-H2B inh, ALR inh)
O=S1(=O)C=C(Sc2ccc(Cl)cc2)c2ccccc2C1Cc1ccc(F)cc1 (stereo not drawn)	none (no result: Rtt109 HAT inh, LANA-H2B inh, ALR inh, ABHD5 PLIN5 PPI)
COc1ccc(N2CCN(C(=O)CN3CCN(C(c4ccccc4)c4ccccc4)CC3)CC2)cc1	none
Cc1ccc(-c2nc3ccc(Cl)cn3c2Cc2cccc(F)c2)cc1	rCAG RNA binder 38 (no result: Rtt109 HAT inh, LANA-H2B inh, ALR inh) | rCAG bind conf inactive | DNA CAG counter inactive
COc1ccccc1C(=O)Oc1ccccc1C(=O)Nc1ccccc1	none (no result: Rtt109 HAT inh)
CCCCCNC(=O)C1C(=O)Nc2ccccc2C(=O)N1c1c(C)cccc1C (stereo not drawn)	none (no result: Rtt109 HAT inh, LANA-H2B inh, ALR inh)
COc1cccc(/C=C(/C#N)c2ccc(F)cc2)c1OCc1cccc(C(=O)O)c1	rCAG RNA binder 51.1 | rCAG bind conf 49.4 | DNA CAG counter 15.1
Cc1ccc(S(=O)(=O)Nc2ccc(-c3nc4ccc(C)cc4s3)cc2)cc1	rCAG RNA binder 35 | rCAG bind conf inactive | DNA CAG counter 12
O=C(NC(=S)NCc1ccccc1Cl)c1cccs1	none
CC1CCN(c2ccc(NC(=O)C3CCCN3S(=O)(=O)c3ccc(F)cc3)cc2)CC1 (stereo not drawn)	none
O=C(O)c1cccc(NC(CNS(=O)(=O)c2ccc(Cl)cc2)c2ccccc2)c1 (stereo not drawn)	rCAG RNA binder 43 (no result: Rtt109 HAT inh) | rCAG bind conf 37 | DNA CAG counter 11
Nn1c(SCC(=O)Nc2ccc(OCc3ccccc3)cc2)nnc1-c1cc(-c2ccc(Cl)cc2)n[nH]1	none (no result: Rtt109 HAT inh, LANA-H2B inh, ALR inh, ABHD5 PLIN5 PPI)
Cc1nc2ccccn2c1P(=O)(c1ccccc1)c1ccccc1	none (no result: rCAG RNA binder, Rtt109 HAT inh, LANA-H2B inh, ALR inh, ABHD5 PLIN5 PPI)
O=C(O)c1ccc(COc2ccc(CO)cc2Cl)cc1	none
CN1CCN(S(=O)(=O)c2cccc(C(=O)Nc3sc4c(c3-c3nc5ccccc5[nH]3)CCCC4)c2)CC1	rCAG RNA binder 37.8 | rCAG bind conf inactive | DNA CAG counter 19.5
CCc1nnc(NS(=O)(=O)c2ccc(NC(=S)NC(=O)c3ccc(OC)cc3)cc2)s1	rCAG RNA binder 70 (no result: LANA-H2B inh, ALR inh) | rCAG bind conf 67 | DNA CAG counter 33
CN(C)S(=O)(=O)c1ccc(S(=O)(=O)Nc2ccc3c(c2)oc2ccccc23)cc1	rCAG RNA binder 49.0 | rCAG bind conf 57.1 | DNA CAG counter 19.2
CCc1ccccc1NC(=O)c1cccc(NC(=O)/C=C/c2ccco2)c1	none
C/C(=N/NC(=O)c1cc2ccccc2cc1O)c1ccco1	rCAG RNA binder 51 | rCAG bind conf inactive | DNA CAG counter 9.0
CC(=O)Nc1ccc(C2=CC(=O)C[C@H](c3ccc(Cl)cc3)C2)cc1	none
N#C/C(=C(/O)COC(=O)c1ccc(O)cc1)c1nc2ccccc2[nH]1	none (no result: ALR inh)
Cc1ccc(NC(=O)CCC(=O)c2cccs2)cc1	none
Nc1ccc(S(=O)(=O)Nc2nc(-c3ccccc3)cc(-c3ccccc3O)n2)cc1	rCAG RNA binder 58 (no result: Rtt109 HAT inh, LANA-H2B inh, ALR inh) | rCAG bind conf 54 | DNA CAG counter 18
O=C(Nc1ncc(Cc2ccccc2)s1)C1=NCCN1	none
CC1(C(=O)NS(=O)(=O)c2ccc(Cl)cc2)CCN1C(=O)Cc1ccccc1 (stereo not drawn)	none (no result: Rtt109 HAT inh, LANA-H2B inh, ALR inh)
